A selection: hits, their analogues and other compounds. The true share with any hit is near 2%.
HGIII-sPLA2 inh = Inhibits HGIII-sPLA2 liposome hydrolysis, primary screen; Q9NZ20; QFRET BODIPY PC-A2 liposome hydrolysis, fluorescence; inhibition, % at 12.2 µM; 370,000 compounds, 0.56% hits; AID 743126;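 active = inhibition above mean plus 3 SD of compounds lying within the high and low control bounds, cut at about 19% in these data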;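 also: 0% = median of test compound wells and 100% = no enzyme DMSO wells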
Target sequence (Q9NZ20 whole entry, looked up): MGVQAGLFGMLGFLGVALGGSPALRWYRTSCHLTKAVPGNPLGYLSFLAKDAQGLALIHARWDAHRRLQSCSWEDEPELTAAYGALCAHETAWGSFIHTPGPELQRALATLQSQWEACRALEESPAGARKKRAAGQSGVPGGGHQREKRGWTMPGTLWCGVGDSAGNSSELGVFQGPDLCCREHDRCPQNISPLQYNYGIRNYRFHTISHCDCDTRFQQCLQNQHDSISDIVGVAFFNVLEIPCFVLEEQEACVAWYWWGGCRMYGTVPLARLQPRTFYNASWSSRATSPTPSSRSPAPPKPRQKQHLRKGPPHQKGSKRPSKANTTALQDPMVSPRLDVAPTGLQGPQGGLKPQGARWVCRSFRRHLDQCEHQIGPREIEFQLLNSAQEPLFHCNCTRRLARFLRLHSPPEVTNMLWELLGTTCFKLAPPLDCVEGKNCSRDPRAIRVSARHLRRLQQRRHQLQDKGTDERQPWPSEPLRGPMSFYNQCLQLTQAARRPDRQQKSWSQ
DAGLB inhibitor = blocks human DAGLB lipase activity; Q8NCG7; HEK293T DAGLB membrane lysate, EnzChek fluorogenic substrate; inhibition, % at 5.17 µM; 340,000 compounds, 0.059% hits; AID 504411; in the data active = inhibition above about 34%;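 also: 0% = enzyme with vehicle and 100% = wells lacking enzyme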
ARNT-TACC3 inh = disrupts binding between human ARNT and TACC3; Q9Y6A5; AlphaScreen His-ARNT PAS-B/GST-TACC3 binding, luminescence; TACC3 fragment carries E629A point mutation; inhibition, % at 9.99 µM; 390,000 compounds, 0.66% hits;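 active = mean inhibition of replicates at least 50% and at least half of replicates each reaching 50%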;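 also: 0% = complete ARNT plus TACC3 wells and 100% = ARNT alone without TACC3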
Neddylation inh = inhibitors of human cullin neddylation | P61081+Q13564 | TR-FRET cullin neddylation, biochemical | inhibition, % at 25 µM | 360,000 compounds, 0.58% hits | AID 651699; in the data active = inhibition above about 36%
NadD inh = inhibitors of Staphylococcus aureus NadD; purified NadD enzyme, colorimetric absorbance read-out; inhibition, % at 20 µM; 360,000 compounds, 0.78% hits; AID 602399; in the data active = inhibition above about 26%
Neddyl inh conf = confirmation of human cullin neddylation inhibitors | TR-FRET cullin neddylation biochemical assay | shares compounds with Neddylation inh | calls only at 25 µM | 1,800 compounds, 13% hits; in the data active = inhibition above about 40%;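 also: neddylation substrate is the cullin 1 ring ligase complex with SKP2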
* hit, by the source's call.

Screening Cc1cccc(NC(=O)Nc2ccc3c(c2)C(=O)N(C)[C@@H]2CC[C@H](CC(=O)O)O[C@H]2CO3)c1 returned ARNT-TACC3 inh 1.
Screening CC(C)Cc1csc(NC(=O)c2ccc(Cl)cc2)c1C(=O)O returned HGIII-sPLA2 inh -4, DAGLB inhibitor 15, ARNT-TACC3 inh -5, Neddylation inh 45*, NadD inh -10 and Neddyl inh conf inactive.
For CCc1cc2c(=O)c(-c3nc4ccccc4n3C)c(C)oc2cc1OC(C)=O the results were HGIII-sPLA2 inh -6, DAGLB inhibitor 1, ARNT-TACC3 inh -2, Neddylation inh 41*, NadD inh 1 and Neddyl inh conf inactive.
`FC(F)(F)c1cccc(-c2ccn3ncnc3n2)c1` gave HGIII-sPLA2 inh 4, DAGLB inhibitor 1, ARNT-TACC3 inh 2, Neddylation inh 41*, NadD inh -8 and Neddyl inh conf inactive.
`c1ccc(Nc2ccccc2)cc1` gave HGIII-sPLA2 inh 2, DAGLB inhibitor 1, ARNT-TACC3 inh 11, Neddylation inh 14 and NadD inh 4.
`O=[N+]([O-])C(=C1Nc2ccccc2N1)/C(Cl)=C(/Cl)Br` gave HGIII-sPLA2 inh -7, DAGLB inhibitor 0, ARNT-TACC3 inh 61*, Neddylation inh 12 and NadD inh 8.
For COc1cc2cc(C(=O)N/N=C/c3ccccc3Cl)[nH]c2cc1OC the results were HGIII-sPLA2 inh -10, DAGLB inhibitor -1, ARNT-TACC3 inh -48 and NadD inh -7.
`C[C@H](NC(=O)C[C@H]1C=C[C@@H](NC(=O)Cc2ccccn2)[C@@H](CO)O1)c1ccccc1` gave ARNT-TACC3 inh 1.
Screening CCC(=O)NC(c1ccc(OC)cc1)c1c(O)ccc2ccccc12 (configuration not stated) returned HGIII-sPLA2 inh -29, DAGLB inhibitor -1, Neddylation inh 19 and NadD inh -5.
Cc1ccc(-n2c3nc(=O)n(C)c(=O)c-3cc3ccccc32)cc1 was read as HGIII-sPLA2 inh 3, Neddylation inh 61*, NadD inh 2 and Neddyl inh conf inactive.
`O=C(O)c1cc(N2CCCCC2)nc2ccccc12` gave HGIII-sPLA2 inh 12, Neddylation inh 42*, NadD inh -2 and Neddyl inh conf active.
`O=C(NNC(=O)c1ccccn1)c1ccc(OC(F)F)cc1` gave HGIII-sPLA2 inh 2, DAGLB inhibitor 5, ARNT-TACC3 inh 71*, Neddylation inh 7 and NadD inh 0.
Screening Cc1noc(C)c1NC(=O)Nc1ccc2c(c1)CC(=O)N([C@H](C)CO)C[C@H](C)[C@H](CN(C)C(=O)Nc1c(C)noc1C)O2 returned ARNT-TACC3 inh -4.
Screening Cc1cc(F)ccc1S(=O)(=O)Nc1ccccc1C(=O)NCc1ccccn1 returned HGIII-sPLA2 inh -17, DAGLB inhibitor 0, ARNT-TACC3 inh -4, Neddylation inh 45*, NadD inh 0 and Neddyl inh conf inactive.
`O=[N+]([O-])c1ccc(Cl)cc1Sc1cccc2cccnc12` gave HGIII-sPLA2 inh 2, DAGLB inhibitor 1, ARNT-TACC3 inh 14, Neddylation inh -14 and NadD inh 0.
Screening O/N=C/c1ccc2cccc(O)c2n1 returned HGIII-sPLA2 inh 2, DAGLB inhibitor 2, ARNT-TACC3 inh 57*, Neddylation inh -15 and NadD inh -3.
For CO[C@@H]1CN(C)C(=O)c2cc(NC(=O)NC(C)C)ccc2OC[C@@H](C)N(CCC(F)(F)F)C[C@H]1C the results were ARNT-TACC3 inh 10.
For C[C@@H]1CN([C@H](C)CO)C(=O)Cc2cc(NC(=O)Nc3ccc(F)cc3)ccc2O[C@H]1CN(C)C(=O)Nc1ccccc1 the results were ARNT-TACC3 inh 3.
`C[C@H](CO)N1C[C@H](C)[C@H](CN(C)S(=O)(=O)c2ccc(Cl)cc2)Oc2ccc(NC(=O)Nc3ccc(F)cc3)cc2C1=O` gave ARNT-TACC3 inh 11.
COc1ccc(S(=O)(=O)N(C)C[C@@H]2Oc3ccc(NS(=O)(=O)c4cccs4)cc3CC(=O)N([C@H](C)CO)C[C@@H]2C)cc1 was read as ARNT-TACC3 inh -4.
`COC(=O)[C@@]1(CCS(=O)(=O)c2ccccc2)COC(c2ccc(OCCCO)cc2)=N1` gave ARNT-TACC3 inh -5.
For Cc1ccc(S(=O)(=O)Nc2ccc3c(c2)C(=O)N([C@@H](C)CO)C[C@H](C)[C@H](CN(C)Cc2ccc(C(F)(F)F)cc2)OCCCC[C@H](C)O3)cc1 the results were ARNT-TACC3 inh 10.
For COc1ccc2nc3c(nc2c1)CCCC3 the results were HGIII-sPLA2 inh 7, DAGLB inhibitor -1, ARNT-TACC3 inh 5, Neddylation inh 46*, NadD inh 0 and Neddyl inh conf active.
`Nc1[nH]c(C(=O)c2ccc(Br)cc2)c(-c2ccc(Br)cc2)c1C(=O)NCc1ccc(-c2ccccc2)cc1` gave HGIII-sPLA2 inh 3.
For CC(C)Cn1c2nc3ccccc3nc2c2c(=O)n(CCN3CCOCC3)cnc21 the results were HGIII-sPLA2 inh 2, DAGLB inhibitor -2, ARNT-TACC3 inh 0, Neddylation inh 42*, NadD inh -3 and Neddyl inh conf inactive.
Screening COc1ccc(C(=O)Cn2c3ccccc3n3nc(CCC(=O)O)c(=O)nc23)cc1OC returned HGIII-sPLA2 inh 0, DAGLB inhibitor 0, ARNT-TACC3 inh -2, Neddylation inh 44* and NadD inh 1.
Screening O=C(N/N=C/c1ccc(O)cc1)c1[nH]c2ccc(Br)cc2c1-c1ccccc1 returned HGIII-sPLA2 inh -20, DAGLB inhibitor -5, ARNT-TACC3 inh -7 and NadD inh 10.
CO[C@@H]1CN(C)C(=O)c2ccc(NC(=O)c3ccc(F)cc3)cc2OC[C@@H](C)N(C(C)=O)C[C@H]1C was read as ARNT-TACC3 inh -6.
For CC1(CC(=O)N/N=C/c2cc(Br)c(O)cc2O)OCCO1 the results were HGIII-sPLA2 inh 2, DAGLB inhibitor 4, ARNT-TACC3 inh 75*, Neddylation inh 7 and NadD inh 1.
For C[C@H](NC(=O)[C@@H]1[C@@H](CO)[C@@H]2Cn3c(ccc(-c4ccccc4F)c3=O)[C@H]1N2C)c1ccccc1 the results were ARNT-TACC3 inh -1.

High-throughput results as filed in PubChem.
